SMILES strings stand for the structures. Records with an inconclusive call do not appear. Where a call stands in place of a potency, no number is given. Activity calls are given as the source filed them. The call rests on the fitted dose curve; in most records, active means well fitted inhibition curve with a large enough effect in the signal ratio in the repeat runs (not every such curve was filed as active); inconclusive means weak or mixed curves, or effect the other way; inactive means flat fitted curve, though single readings scatter; the % refers to the signal ratio.

This assay is described as follows: cAMP Responsive Elements (CRE) small molecule antagonists, cell-based qHTS assay (AID 1963591). The settings on record: CRE-bla HEK293T, beta-lactamase FRET ratio; series mostly up to 92.4 µM. An excerpt:
U.S. Tox21 Program National Center for Advancing Translational Sciences [NCATS] Division of Preclinical Innovation [DPI] U.S. Environmental Protection Agency [EPA] National Institutes of Environmental Health Sciences [NIEHS] National Toxicology Program [NTP] U.S. Food and Drug Administration [FDA] Tox21 Assay Overview: CREB (cyclic-AMP Responsive Element Binding Protein) is a cellular transcription factor. It binds to certain DNA sequences called cAMP Responsive Elements (CRE) and regulates the transcription of the genes. […] This cell line can be used to find agonists/antagonists of the cyclic AMP signaling pathway. The activation of the report gene under culture conditions can be detected by fluorescence intensity. This cell line has been used to screen the Tox21 10K compound library to […].
Tox21 Assay Protocol Summary: CRE-bla Hek 293T cells were suspended in assay medium (DMEM containing 10% dialyzed FBS, 0.1 mM NEAA, 1 mM sodium pyruvate and 25 mM HEPES) and dispensed at 2,000 cells/4 uL /well into 1536-well black wall/clear bottom plates using a Multidrop Combi (ThermoFisher Scientific, Waltham, MA) dispenser. After the assay plates were incubated at 37 C/5% CO2 for 18 hrs, 23 nL of compounds dissolved in DMSO, positive controls or DMSO only was transferred to the assay plate by a pintool workstation (Kalypsys, San Diego, CA), followed by addition of 1 […] uL of 1.25uM NKH477 (0.25 uM as final concentration) in assay medium using a Flying Reagent Dispenser (Aurora Discovery, San Diego, CA). The plates were incubated at 37 C and 5% CO2 for 3 hrs. Then 1 uL of LiveBLAzer B/G FRET substrate (Invitrogen, Carlsbad, CA) was added to each well using Bioraptr Flying Reagent Dispenser (FRD, Aurora Discovery, San Diego, CA). The plates were incubated at room temperature for 2 h.
For orientation: Quantitative high-throughput screening tests each substance at several concentrations.
For `CCCCCCCCCCCBr`, the Potency result was “inactive”.
Then `Cc1ccc2sc3cccc(C)c3c2c1`, with “inactive”; and `C=C(C)C1CC=C(C)C(O)C1` (stereo not given), with “inactive”; and `O=c1c2ccccc2nnn1CCl`, with “inactive”.
Under `Cc1ccsc1/C=C/C1=NCCCN1C` stands “inactive”.
Then `C/C=C(\C)C(=O)OCCC(C)CCC=C(C)C` (stereo not given), with “inactive”.
As to `Nc1ccc(C(=O)Oc2ccccc2)c(O)c1`, the Potency result is “inactive”.
Under `C[C@@H](CN1CC(=O)NC(=O)C1)N1CC(=O)NC(=O)C1` stands “inactive”; under `O=[N+]([O-])c1cccc(I)c1`, “inactive”.
Regarding `CCCCCCCCCCCCCCCC(=O)OC[C@H](O)[C@H]1OC(=O)C(O)=C1O`, the Potency entry is “inactive”.
Then `Cc1cc(NC(=O)C2=C(O)c3ccccc3S(=O)(=O)N2C)no1`, with “inactive”; and `COC(=O)C1=C(C)NC(C)=C(C(=O)OC(C)(C)CN(C)CCC(c2ccccc2)c2ccccc2)C1c1cccc([N+](=O)[O-])c1` (stereo not given), with “inactive”.
Then `O=C(/C=C/c1ccccc1)OCCCc1ccccc1`, with “inactive”; and `CCCCOCCOC(=O)COc1cc(Cl)c(Cl)cc1Cl`, with “inactive”; and `Cc1c(Cl)cccc1[N+](=O)[O-]`, with “inactive”.
Under `NC1CCN(c2cccc(Cl)n2)CC1` stands “inactive”; under `CC(C)(C)NCC(O)COc1cccc2c1CCC(=O)N2` (stereo not given), “inactive”; under `Cc1cc(O)c(C)c(C)c1O`, “inactive”.
`NC(CO)C(=O)NNCc1ccc(O)c(O)c1O` (stereo not given): the Potency entry is “inactive”.
Under `CC(C)COC(=O)COc1cc(Cl)c(Cl)cc1Cl` stands “inactive”; under `O=C(NCCc1c[nH]c2ccccc12)c1cccnc1`, “inactive”; under `O=C(Oc1ccccc1)c1ccccc1C(=O)Oc1ccccc1`, “inactive”.
For the molecule `CC(C)=CCC/C(C)=C\C#N`, the Potency entry was “inactive”.
Under `Cc1cccc2sc(N)nc12` stands “inactive”; under `O=P(O)(O)Oc1ccccc1`, “inactive”.
Under `COc1ccc2c(c1OC)C(=O)O[C@@H]2[C@H]1c2c(cc3c(c2OC)OCO3)CCN1C` stands “inactive”; under `CCCCOC(=O)CC`, “inactive”; under `O=C(O)Cc1ccccc1Oc1ccc(Cl)cc1Cl`, “inactive”.
Then `CCN(CCC#N)c1ccc(N=Nc2ccc([N+](=O)[O-])cc2)cc1`, with “inactive”; and `c1ccc(C(O[C@H]2CCCN(CCc3ccc4c(c3)OCO4)C2)c2ccccc2)cc1`, with “inactive”.
Consider `C=C(C)C(=O)OCCN(C)C`, for which the Potency result was “inactive”.
Then `O=C(O)COCC(=O)O`, with “inactive”; and `CCc1cccc(C)c1N(C(=O)C(=O)O)C(C)COC` (stereo not given), with “inactive”; and `Cc1cccc(C(=O)O)c1[N+](=O)[O-]`, with “inactive”.
In the case of `CCCCCCCCCC#N`, the Potency result is “inactive”.
Under `CN(C)CCN(Cc1ccsc1)c1ccccn1` stands “inactive”; under `CC[N+](CC)(CC)Cc1ccccc1`, “inactive”.
Under `O=C(CCCCC(=O)Nc1c(I)cc(I)c(C(=O)O)c1I)Nc1c(I)cc(I)c(C(=O)O)c1I` stands “inactive”; under `CCC(=O)c1c(O)cc(O)cc1O`, “inactive”.
Under `C[N+](C)(C)CCOC(=O)CCC(=O)OCC[N+](C)(C)C` stands “inactive”.
